In article PMC7862700, “An all-to-all approach to the identification of sequence-specific readers for epigenetic DNA modifications on cytosine”:

Key:
Assay in all cases: DAPPL (digital affinity profiling via proximity ligation, sequencing); 10 mM Tris-HCl pH 7.5, 50 mM NaCl, 1 mM DTT, 4% glycerol, room temperature, 30 min; GST-TFs on glutathione beads, 16-mer random dsDNA library, 0.1% formaldehyde crosslink after washing; high values mean tight binding
Conditions in all cases: protein: recombinant; tags: N-terminal GST; dsDNA, one strand shown
FLI1 = target: T1, FLI1 (Homo sapiens, UniProt Q01543 1-452)
T1 sequence: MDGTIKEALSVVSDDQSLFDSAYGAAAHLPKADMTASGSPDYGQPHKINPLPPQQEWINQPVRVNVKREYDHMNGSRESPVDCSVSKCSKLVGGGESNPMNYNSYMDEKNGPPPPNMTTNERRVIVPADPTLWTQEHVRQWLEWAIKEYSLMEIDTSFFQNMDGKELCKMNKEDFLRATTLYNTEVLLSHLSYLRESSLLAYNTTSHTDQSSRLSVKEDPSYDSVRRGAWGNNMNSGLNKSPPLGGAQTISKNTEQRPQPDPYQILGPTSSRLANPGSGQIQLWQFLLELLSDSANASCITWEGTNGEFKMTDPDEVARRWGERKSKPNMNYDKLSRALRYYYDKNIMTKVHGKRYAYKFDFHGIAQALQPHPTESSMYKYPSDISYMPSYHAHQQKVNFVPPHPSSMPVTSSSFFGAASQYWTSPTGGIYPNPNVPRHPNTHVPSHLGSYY
Summary of the method: (§1)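 Human transcription factors fused to GST were expressed in yeast, captured on glutathione beads, given DNA barcodes and pooled with a GST-only negative control. Pools were incubated with 200 nmole of a 16-mer random double-stranded DNA library in Tris/NaCl/DTT/glycerol buffer at room temperature for 30 min. They were then washed, crosslinked with 0.1% formaldehyde, proximity-ligated (BsaI/T4 ligase, 1 h, 37 °C), PCR-amplified and sequenced on an Illumina NextSeq500. Binding signal is each 6-mer's read frequency for a factor divided by its frequency for the GST control.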

ELK1 = target: T2, ELK1 (Homo sapiens, UniProt P19419 1-428)
T2 sequence: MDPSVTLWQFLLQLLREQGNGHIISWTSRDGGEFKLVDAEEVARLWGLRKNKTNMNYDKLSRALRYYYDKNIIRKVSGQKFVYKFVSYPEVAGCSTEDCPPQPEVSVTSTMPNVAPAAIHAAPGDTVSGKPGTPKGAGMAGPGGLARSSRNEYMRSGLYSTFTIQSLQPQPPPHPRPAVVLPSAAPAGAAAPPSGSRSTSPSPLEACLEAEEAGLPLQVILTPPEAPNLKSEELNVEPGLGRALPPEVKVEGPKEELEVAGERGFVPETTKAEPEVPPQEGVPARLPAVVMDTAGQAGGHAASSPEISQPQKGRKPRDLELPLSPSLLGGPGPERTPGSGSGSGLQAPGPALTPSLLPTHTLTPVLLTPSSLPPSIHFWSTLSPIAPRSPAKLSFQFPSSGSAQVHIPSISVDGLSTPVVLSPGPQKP
Summary of the method: as §1

GABPA = target: T3, GABPA (Homo sapiens, UniProt Q06546 1-454)
T3 sequence: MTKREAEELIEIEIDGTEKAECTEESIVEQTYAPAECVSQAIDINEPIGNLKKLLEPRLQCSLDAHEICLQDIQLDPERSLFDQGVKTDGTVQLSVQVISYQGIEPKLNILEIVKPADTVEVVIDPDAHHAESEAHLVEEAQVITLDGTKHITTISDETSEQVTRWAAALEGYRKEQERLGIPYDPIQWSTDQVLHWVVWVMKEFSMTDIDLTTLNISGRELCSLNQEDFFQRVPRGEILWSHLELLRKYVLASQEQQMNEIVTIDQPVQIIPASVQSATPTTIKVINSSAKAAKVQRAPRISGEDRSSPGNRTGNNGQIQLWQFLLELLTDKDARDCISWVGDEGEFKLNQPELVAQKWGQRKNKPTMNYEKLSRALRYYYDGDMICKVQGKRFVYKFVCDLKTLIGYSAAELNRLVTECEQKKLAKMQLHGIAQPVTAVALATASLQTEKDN
Summary of the method: as §1

ERG = target: T4, ERG (Homo sapiens, UniProt P11308 1-479)
T4 sequence: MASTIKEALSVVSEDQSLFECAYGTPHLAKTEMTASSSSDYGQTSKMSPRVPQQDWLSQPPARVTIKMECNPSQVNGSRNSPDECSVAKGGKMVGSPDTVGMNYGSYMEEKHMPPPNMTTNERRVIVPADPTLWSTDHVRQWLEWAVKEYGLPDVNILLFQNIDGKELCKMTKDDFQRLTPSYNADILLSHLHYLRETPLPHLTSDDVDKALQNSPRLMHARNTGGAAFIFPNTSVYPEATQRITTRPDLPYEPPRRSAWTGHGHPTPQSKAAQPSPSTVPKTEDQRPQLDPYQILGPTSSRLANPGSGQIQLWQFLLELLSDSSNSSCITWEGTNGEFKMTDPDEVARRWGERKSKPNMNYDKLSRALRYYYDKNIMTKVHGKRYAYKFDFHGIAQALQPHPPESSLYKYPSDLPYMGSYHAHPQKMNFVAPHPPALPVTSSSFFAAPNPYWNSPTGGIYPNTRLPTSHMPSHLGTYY
Summary of the method: as §1

ELF1 = ELF1 (Homo sapiens, UniProt P32519 1-619)
Chain of ELF1 (P32519 whole entry): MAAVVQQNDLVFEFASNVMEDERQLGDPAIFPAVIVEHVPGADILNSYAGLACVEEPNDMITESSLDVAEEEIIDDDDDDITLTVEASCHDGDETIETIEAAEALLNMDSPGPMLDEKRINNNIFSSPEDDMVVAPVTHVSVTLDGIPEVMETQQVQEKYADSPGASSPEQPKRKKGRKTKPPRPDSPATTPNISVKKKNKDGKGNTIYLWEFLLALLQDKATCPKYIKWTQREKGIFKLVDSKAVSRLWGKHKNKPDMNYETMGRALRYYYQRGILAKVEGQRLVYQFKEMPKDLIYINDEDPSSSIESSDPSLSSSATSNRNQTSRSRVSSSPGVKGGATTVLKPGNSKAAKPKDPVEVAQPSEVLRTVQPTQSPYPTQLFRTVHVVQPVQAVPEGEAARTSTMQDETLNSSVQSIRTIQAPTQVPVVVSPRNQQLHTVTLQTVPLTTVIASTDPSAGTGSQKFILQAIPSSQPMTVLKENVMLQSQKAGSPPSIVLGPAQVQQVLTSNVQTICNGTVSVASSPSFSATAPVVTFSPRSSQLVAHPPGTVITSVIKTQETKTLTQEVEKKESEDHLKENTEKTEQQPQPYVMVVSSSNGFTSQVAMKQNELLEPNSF
Summary of the method: as §1

EHF = target: T5, EHF (Homo sapiens, UniProt Q9NZC4 1-300)
T5 sequence: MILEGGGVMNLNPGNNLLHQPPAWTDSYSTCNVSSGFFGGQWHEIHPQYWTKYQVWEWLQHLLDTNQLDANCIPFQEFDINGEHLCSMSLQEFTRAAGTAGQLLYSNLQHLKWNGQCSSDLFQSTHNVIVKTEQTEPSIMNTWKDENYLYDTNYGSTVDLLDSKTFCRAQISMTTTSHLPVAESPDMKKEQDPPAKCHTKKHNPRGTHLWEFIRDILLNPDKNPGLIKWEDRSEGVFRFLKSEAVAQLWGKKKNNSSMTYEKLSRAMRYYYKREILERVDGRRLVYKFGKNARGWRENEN
Summary of the method: as §1

SPI1 = SPI1 (Homo sapiens, UniProt P17947 1-270)
Summary of the method: as §1

SPIB = SPIB (Homo sapiens, UniProt Q01892 1-262)
Chain of SPIB (Q01892 whole entry): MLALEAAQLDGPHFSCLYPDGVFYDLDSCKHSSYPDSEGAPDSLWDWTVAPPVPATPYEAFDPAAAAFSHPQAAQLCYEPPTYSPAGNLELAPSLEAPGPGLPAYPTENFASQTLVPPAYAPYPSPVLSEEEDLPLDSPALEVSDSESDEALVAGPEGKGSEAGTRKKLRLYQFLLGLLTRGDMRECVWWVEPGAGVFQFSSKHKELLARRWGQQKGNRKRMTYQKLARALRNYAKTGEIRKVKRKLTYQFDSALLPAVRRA
Summary of the method: as §1

ELK3 = target: T6, ELK3 (Homo sapiens, UniProt P41970 1-407)
T6 sequence: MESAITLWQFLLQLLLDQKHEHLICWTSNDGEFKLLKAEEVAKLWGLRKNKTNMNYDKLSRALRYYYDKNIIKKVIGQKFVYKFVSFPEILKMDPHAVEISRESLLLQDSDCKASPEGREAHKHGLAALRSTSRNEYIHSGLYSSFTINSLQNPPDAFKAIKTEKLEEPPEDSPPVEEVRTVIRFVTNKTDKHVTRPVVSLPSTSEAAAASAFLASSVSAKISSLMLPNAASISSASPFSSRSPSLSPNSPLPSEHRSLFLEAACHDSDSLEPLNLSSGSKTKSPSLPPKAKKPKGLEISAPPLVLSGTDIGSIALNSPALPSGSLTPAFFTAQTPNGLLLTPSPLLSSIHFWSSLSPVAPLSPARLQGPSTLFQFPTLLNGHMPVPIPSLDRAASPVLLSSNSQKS
Summary of the method: as §1

With TCACGA the binding signal (FLI1) was 1.09 fold enrichment (6-mer frequency, TF over GST control), the binding signal (ELK1) was 1.19 fold enrichment (6-mer frequency, TF over GST control) and the binding signal (GABPA) was 1.09 fold enrichment (6-mer frequency, TF over GST control). For the same sequence, the binding signal (ERG) was 1.1 fold enrichment (6-mer frequency, TF over GST control), the binding signal (ELF1) was 1.13 fold enrichment (6-mer frequency, TF over GST control) and the binding signal (EHF) was 1.21 fold enrichment (6-mer frequency, TF over GST control). For the same sequence, the binding signal (SPI1) was 1.06 fold enrichment (6-mer frequency, TF over GST control), the binding signal (SPIB) was 1.04 fold enrichment (6-mer frequency, TF over GST control) and the binding signal (ELK3) was 1.21 fold enrichment (6-mer frequency, TF over GST control).
